Data from PubChem BioAssay.
The source made the active and inactive calls. Unless noted, the rule behind the calls is not given here.

How the values were obtained:
[1] = anti-His antibody binders, primary screen, artefact control for SMM control protein annotation, biochemical, small-molecule microarray, 635 nm fluorescence (AID 1128); settings: anti-His Alexa647 antibody binding, higher = more signal;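 note: score merges feature fluorescence with signal-to-noise for each printed compound spot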
[2] = tested on: Human papillomavirus type 1a E7 protein (residues 1-88); assay: HPV1a E7 small-molecule binders, primary screen, biochemical, small-molecule microarray, residues 1-88, 635 nm (AID 1129); settings: small-molecule microarray binding, fluorescence 635 nm; higher = more signal
[3] = molecular target: Focal adhesion kinase 1 (Homo sapiens) (UniProt Q05397); assay: small-molecule microarray binders of FAK, primary screen, biochemical, 635/667 nm fluorescence, BSA, DTT (AID 1130); settings: PTK2 binding, 635 nm fluorescence, higher = more signal;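 note: composite of spot emission at 667 nm and signal to noise over triplicate slides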
[4] = tested on: Fibrinogen (Alexa647-labelled); assay: fibrinogen binders on compound microarrays, profiling panel, artefact control for SMM control-protein annotation, biochemical, small-molecule microarray, 635/667 nm fluorescence (AID 1131); settings: fibrinogen-A647 binding fluorescence, higher = more signal;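 note: z-score merges 667 nm fluorescence with per-spot signal-to-noise over triplicate slides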
[5] = molecular target: Follistatin (Homo sapiens) (UniProt P19883); assay: follistatin binders on small-molecule microarrays, primary screen, biochemical, small-molecule microarray, 635/667 nm fluorescence (AID 1132); settings: FST binding, 635 nm fluorescence, higher = more signal
[6] = molecular target: Fibroblast growth factor 2 (Homo sapiens) (UniProt P09038); assay: FGF2 binders on small-molecule microarrays, primary screen, biochemical, small-molecule microarray, 635/667 nm fluorescence (AID 1133); settings: small-molecule microarray binding, FGF2, fluorescence 635/667; higher = more signal
[7] = mitochondrial membrane potential change in A549 cells, profiling panel, cell-based, JC-1 fluorescence, basal, 24 h, 100 nL (AID 1138); settings: higher = more signal;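 note: A549 lung adenocarcinoma cells under basal conditions with no added stimulus; test concentration not given here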
Lefty1 = Lefty1 binders on small-molecule microarrays, primary screen, biochemical, small-molecule microarray, 635/667 nm fluorescence (AID 1139); settings: small-molecule microarray binding, fluorescence 635/667; higher = more signal
[8] = tested on: wheat germ agglutinin (Triticum aestivum), Alexa647-labelled; assay: wheat germ agglutinin binders on compound microarrays, profiling panel, artefact control for SMM control-protein annotation, biochemical, small-molecule microarray, 635/667 nm fluorescence (AID 1140); settings: WGA-A647 binding, 635 nm fluorescence, higher = more signal;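 note: score merges 667 nm feature emission with signal to noise over triplicate slides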
[9] = molecular target: Luciferin 4-monooxygenase (Photinus pyralis) (UniProt P08659); assay: firefly luciferase enzyme inhibitors, primary screen, biochemical, luminescence, purified enzyme, 2006 set (AID 1141); settings: SteadyGlo luminescence, 30 min, higher = more signal, called active from +8 up or from −8 down;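 note: cell-free assay with purified firefly luciferase at 100 ng per well in PBS; test concentration not given here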
[10] = tested on: Wnt5a (protein binding on small-molecule microarray); assay: Wnt5a binders on small-molecule microarray, primary screen, biophysical, 635/667 nm fluorescence (AID 1142); settings: 635 nm fluorescence, higher = more signal;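 note: fluorescence read at 667 nm with signal to noise per printed feature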
[11] = cell viability in Huh7 cells, primary screen, cytotoxicity control for HCV replication inhibitor project, CellTiter-Glo luminescence, basal, 48 h (AID 1143); settings: Huh7 HCV replicon, higher = more signal, called active from +8 up or from −8 down;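 note: Huh7 hepatoma cells carrying a hepatitis C replication reporter with no stimulus; test concentration not given here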
[12] = P. aeruginosa biofilm formation inhibitors, primary screen, PAO1 strain, BacTiter-Glo luminescence, LB-PBS (AID 1144); settings: 12 h, higher = more signal
[13] = CREB reporter modulators without forskolin, primary screen, cell-based, PC12, CRE-LacZ reporter, unstimulated (AID 1145); settings: no forskolin, luminescence, 4.5 h, higher = more signal, called active from +8 up or from −8 down
[14] = CREB reporter modulators under forskolin, primary screen, cell-based, PC12, CRE-LacZ reporter, forskolin-stimulated (AID 1146); settings: luminescence, 4.5 h, higher = more signal, called active from +8 up or from −8 down;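 note: PC12 cells with 6xCRE LacZ reporter stimulated by forskolin 10 µM; beta-galactosidase reporter signal reflecting CREB driven transcription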
[15] = molecular target: Streptavidin (Streptomyces avidinii) (UniProt P22629); assay: streptavidin binders on small-molecule microarray, primary screen, artefact control for SMM compound annotation, biophysical, 635/667 nm fluorescence (AID 1147); settings: streptavidin binding, higher = more signal;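 note: signal reflects streptavidin binding to arrayed compounds as a control protein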
[16] = small-molecule binders of probe aInhba, primary screen, biochemical, small-molecule microarray, 635/667 nm fluorescence (AID 1148); settings: higher = more signal;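 note: score merges 667nm spot fluorescence with signal-to-noise for antibody binding to printed compounds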
Torsin-1A (Homo sapiens) [17] = molecular target: Torsin-1A (Homo sapiens) (UniProt O14656); assay: torsin A binders from cell lysate, primary screen, small-molecule microarray, wild-type, 635/667 nm (AID 1149); settings: COS7 hTOR1A-WT lysate, 635 nm fluorescence, higher = more signal
Torsin-1A (Homo sapiens) [18] = molecular target: Torsin-1A (Homo sapiens) (UniProt O14656); assay: small-molecule binders of mutant TOR1A in lysate, primary screen, cell lysate, small-molecule microarray, COS7 lysate, 635/667 nm fluorescence (AID 1150); settings: COS7 hTOR1A mutant lysate, 635 nm fluorescence, higher = more signal;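 note: score pools 667 nm emission and signal to noise measuring lysate protein binding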
[19] = tested on: Sonic hedgehog protein (Shh); assay: small-molecule binders of Shh protein, primary screen, biochemical, small-molecule microarray, 635/667 nm fluorescence (AID 1151); settings: small-molecule microarray binding, 635 nm fluorescence; higher = more signal;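 note: Shh protein binding to compounds spotted on small-molecule microarray slides; score combines spot fluorescence intensity with signal-to-noise across triplicate slides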

Chain of Focal adhesion kinase 1 (Homo sapiens) (Q05397 whole entry, looked up): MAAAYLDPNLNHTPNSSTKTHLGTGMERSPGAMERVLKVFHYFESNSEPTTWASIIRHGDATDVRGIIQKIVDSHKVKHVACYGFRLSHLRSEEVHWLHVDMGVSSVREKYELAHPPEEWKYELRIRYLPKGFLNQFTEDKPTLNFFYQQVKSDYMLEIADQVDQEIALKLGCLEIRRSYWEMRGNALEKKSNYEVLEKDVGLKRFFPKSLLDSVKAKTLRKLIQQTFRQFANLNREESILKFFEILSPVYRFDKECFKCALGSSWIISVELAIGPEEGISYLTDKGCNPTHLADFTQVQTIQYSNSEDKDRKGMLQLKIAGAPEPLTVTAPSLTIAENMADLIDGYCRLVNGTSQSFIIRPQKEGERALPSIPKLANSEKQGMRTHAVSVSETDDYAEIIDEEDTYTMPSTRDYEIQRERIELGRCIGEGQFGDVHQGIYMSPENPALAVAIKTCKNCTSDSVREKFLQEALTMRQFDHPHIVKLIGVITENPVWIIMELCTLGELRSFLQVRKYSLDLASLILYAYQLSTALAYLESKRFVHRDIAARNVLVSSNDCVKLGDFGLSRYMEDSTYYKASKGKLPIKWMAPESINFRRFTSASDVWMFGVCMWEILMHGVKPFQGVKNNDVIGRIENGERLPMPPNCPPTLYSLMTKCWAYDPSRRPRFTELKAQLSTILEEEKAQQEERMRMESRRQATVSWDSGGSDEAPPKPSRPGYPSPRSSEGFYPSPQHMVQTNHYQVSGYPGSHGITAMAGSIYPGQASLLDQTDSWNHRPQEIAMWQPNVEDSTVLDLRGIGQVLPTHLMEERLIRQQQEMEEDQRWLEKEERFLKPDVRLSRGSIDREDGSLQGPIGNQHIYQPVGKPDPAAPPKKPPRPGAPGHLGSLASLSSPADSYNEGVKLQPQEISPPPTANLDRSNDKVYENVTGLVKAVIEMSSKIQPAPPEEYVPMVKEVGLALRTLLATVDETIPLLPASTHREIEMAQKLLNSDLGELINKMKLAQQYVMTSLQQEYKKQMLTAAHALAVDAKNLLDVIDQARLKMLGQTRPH
Chain of Follistatin (Homo sapiens) (P19883 whole entry, looked up): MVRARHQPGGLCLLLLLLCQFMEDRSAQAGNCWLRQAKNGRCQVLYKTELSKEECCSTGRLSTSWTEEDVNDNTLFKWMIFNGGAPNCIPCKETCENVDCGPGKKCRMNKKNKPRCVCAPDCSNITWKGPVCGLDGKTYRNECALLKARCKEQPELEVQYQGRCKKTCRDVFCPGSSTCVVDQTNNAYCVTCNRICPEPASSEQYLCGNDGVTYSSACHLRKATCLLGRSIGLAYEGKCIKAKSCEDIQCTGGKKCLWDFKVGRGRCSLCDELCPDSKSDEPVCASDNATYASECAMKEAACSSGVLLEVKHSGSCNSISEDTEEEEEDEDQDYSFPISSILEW
Chain of Torsin-1A (Homo sapiens) (O14656 whole entry, looked up): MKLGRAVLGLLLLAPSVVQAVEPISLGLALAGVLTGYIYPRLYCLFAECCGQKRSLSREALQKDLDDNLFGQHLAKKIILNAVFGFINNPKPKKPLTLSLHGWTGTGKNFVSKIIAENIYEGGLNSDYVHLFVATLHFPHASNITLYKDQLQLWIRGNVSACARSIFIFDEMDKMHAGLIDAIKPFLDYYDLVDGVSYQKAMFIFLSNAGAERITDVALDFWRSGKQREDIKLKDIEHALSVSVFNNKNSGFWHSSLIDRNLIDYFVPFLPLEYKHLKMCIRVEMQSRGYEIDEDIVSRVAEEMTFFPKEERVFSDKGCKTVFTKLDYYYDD
Chain of Fibroblast growth factor 2 (Homo sapiens) (P09038 whole entry, looked up): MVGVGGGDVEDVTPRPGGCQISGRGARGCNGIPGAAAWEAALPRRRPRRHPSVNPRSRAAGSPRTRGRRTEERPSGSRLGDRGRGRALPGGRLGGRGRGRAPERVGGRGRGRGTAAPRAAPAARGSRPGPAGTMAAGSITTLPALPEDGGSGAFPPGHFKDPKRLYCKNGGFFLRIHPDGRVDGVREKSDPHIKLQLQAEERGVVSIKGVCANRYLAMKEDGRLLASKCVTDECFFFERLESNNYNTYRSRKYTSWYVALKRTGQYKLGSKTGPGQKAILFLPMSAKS
Chain of Streptavidin (Streptomyces avidinii) (P22629 whole entry, looked up): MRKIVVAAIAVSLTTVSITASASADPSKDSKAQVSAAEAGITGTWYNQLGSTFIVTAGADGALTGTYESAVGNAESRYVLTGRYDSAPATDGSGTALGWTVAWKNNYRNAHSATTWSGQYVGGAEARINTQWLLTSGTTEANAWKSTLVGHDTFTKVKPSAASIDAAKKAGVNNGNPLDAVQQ
Chain of Luciferin 4-monooxygenase (Photinus pyralis) (P08659 whole entry, looked up): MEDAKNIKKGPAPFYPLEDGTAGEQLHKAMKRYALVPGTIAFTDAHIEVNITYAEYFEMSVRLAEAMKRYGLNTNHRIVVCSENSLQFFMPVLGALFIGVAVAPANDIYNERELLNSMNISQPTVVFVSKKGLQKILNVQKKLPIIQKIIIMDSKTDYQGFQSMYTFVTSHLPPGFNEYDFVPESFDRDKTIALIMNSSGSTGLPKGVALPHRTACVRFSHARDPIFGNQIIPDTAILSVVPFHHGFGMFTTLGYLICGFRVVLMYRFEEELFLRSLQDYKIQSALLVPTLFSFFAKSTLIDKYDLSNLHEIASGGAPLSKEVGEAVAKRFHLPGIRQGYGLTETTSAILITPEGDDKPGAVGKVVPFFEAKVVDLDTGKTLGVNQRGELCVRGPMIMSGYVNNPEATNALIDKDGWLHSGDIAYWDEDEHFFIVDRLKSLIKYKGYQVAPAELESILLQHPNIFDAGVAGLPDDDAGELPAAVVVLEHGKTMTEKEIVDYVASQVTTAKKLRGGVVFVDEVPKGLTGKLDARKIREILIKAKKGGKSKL

Compound	composite z-score [1]	composite z-score [2]	composite z-score [3]	composite z-score [4]	composite z-score [5]	composite z-score [6]	z-score [7]	composite z-score (Lefty1)	composite z-score [8]	z-score [9]	composite z-score [10]	z-score [11]	z-score [12]	z-score [13]	z-score [14]	composite z-score [15]	composite z-score [16]	composite z-score (Torsin-1A (Homo sapiens) [17])	composite z-score (Torsin-1A (Homo sapiens) [18])	composite z-score [19]
O=C1NC(=O)C2C1C=CC(C(O)CCc1ccccc1)N2Nc1ccccn1 (stereo not given)	-0.0572	0.495	0.318	0.415	0.269	-0.157	0.681	-0.139	0.589	-1.13 (inactive)	0.149	-0.466 (inactive)	-0.922 (inactive)	0.433 (inactive)	-0.382 (inactive)	0.179	-0.0849	0.0825	0.486	0.0046
CC(C)(C)OC(=O)CC[C@@]1(C(=O)N2CCCCC2)N=C(c2ccc(OCCCO)cc2)O[C@@H]1c1ccccc1CN=[N+]=[N-]	3.24	1.21	1.26	1.03	1.04	0.0627	1.58	0.0215	1.35	-0.931 (inactive)	0.34	-1.95 (inactive)	0.37 (inactive)	0.414 (inactive)	-0.284 (inactive)	1.07	0.248	1.1	1.22	-0.226
O=C1OCC=C[C@H]2OC34C=CCN(CCN5CCOCC5)C(=O)[C@H]3N(CCCCCO)C(=O)[C@@H]4[C@@H]12 (stereo not given in full)	2.23	-0.277	0.311	-0.155	-0.307	-0.12	-0.829	-0.0262	0.28	-0.346 (inactive)	-0.304	0.0976 (inactive)	0.0824 (inactive)	2.22 (inactive)	-0.555 (inactive)	0.257	-0.128	-0.419	0.11	0.175
O=[N+]([O-])c1ccc(C[n+]2ccc(-c3ccc(CO)cc3)cc2)o1	1.38	0.148	0.197	-0.0943	1.34	0.59	-0.93	0.362	1.17	-0.208 (inactive)	-0.0922	-1.13 (inactive)	-0.42 (inactive)	-0.464 (inactive)	0.239 (inactive)	0.85	0.0816	-0.078	0.0063	1.44
Cc1ccc(-c2cccc(=O)o2)cc1	-1.57	-0.935	-0.404	-0.551	0.272	0.156	-0.241	-0.33	-0.233	-1.23 (inactive)	0.796	-0.0525 (inactive)	1.07 (inactive)	-0.322 (inactive)	0.699 (inactive)	-0.317	-0.0523	-0.495	-0.173	-0.0613
COC(=O)c1ccc(OC)c(/C=C\CC(CCc2ccccc2)OC(=O)c2ccncc2)c1 (stereo not given)	0.499	-0.235	-0.21	-0.358	1.45	1.23	1.38	1.01	0.334	-0.912 (inactive)	-0.272	-1.66 (inactive)	1.02 (inactive)	1.75 (inactive)	0.455 (inactive)	0.925	-0.404	0.175	0.092	1.25
O=C1N(CCS(=O)(=O)c2ccccc2)c2ccccc2[C@H]2OC(c3ccc(OCCCO)cc3)=N[C@@]12CCS(=O)(=O)c1ccccc1	3.19	1.21	0.634	0.943	1.42	1.74	-1.23	0.589	0.816	-3.3 (inactive)	1.52	-1.61 (inactive)	1 (inactive)	3.35 (inactive)	-0.168 (inactive)	0.842	1.08	0.766	1.03	1.66
CC(C)C[C@@H]1NC(=O)[C@@H]2C[C@H](C(=O)NCCCC[N+](C)(C)C)[C@H](c3cccc(OCCO)c3)N2C1=O	2.63	0.235	-0.584	-0.173	1.45	1.38	-0.69	1.47	-0.445	-0.45 (inactive)	0.379	0.347 (inactive)	-0.595 (inactive)	-0.943 (inactive)	-0.231 (inactive)	0.154	-0.025	1.3	0.66	2.11
CC(C)c1ccc(NN2C(C(O)c3cccs3)C=CC3C(=O)N(c4ccccc4)C(=O)C32)cc1 (stereo not given)	0.548	1.24	0.814	1.03	0.963	-0.737	-1.13	0.0247	1.06	-0.893 (inactive)	0.119	-0.506 (inactive)	-0.579 (inactive)	0.812 (inactive)	0.311 (inactive)	1.78	0.152	0.248	0.182	-0.04
CN(C)C(=O)[C@@]1(CCS(=O)(=O)c2ccccc2)N=C(c2ccc(OCCCO)cc2)O[C@H]1c1ccccc1CN=[N+]=[N-]	1.78	1.25	0.642	1.06	0.871	0.513	-0.0571	0.49	0.915	0.628 (inactive)	0.909	-3.95 (inactive)	-0.873 (inactive)	-0.151 (inactive)	-0.607 (inactive)	1.13	0.148	1.07	0.351	0.159
